Records with an inconclusive call do not appear. Unmarked numbers belong to inactive results. Activity calls are given as the source filed them. The call rests on the fitted dose curve; in most records, active means well fitted activation curve with a large enough effect; inconclusive means small, poorly fitted or top-dose-only effect, or another doubt; inactive means no such curve, though single readings can be large or run the other way.
Potency means the concentration at half of the fitted maximal effect.

This assay can be described thus: Cell Proliferation Assay against the TMD8 Cell Line (Caspase readout at 8 hrs) (AID 651713). As to conditions: TMD8 lymphoma cells, caspase activation luminescence; series mostly up to 46.1 µM; caspase activation: at the top concentration. An excerpt:
One class of targeted therapeutics showing early clinical success in killing of ABC DLBCL lines are small molecule inhibitors of the Bruton tyrosine kinase (BTK) 11. Thus, we chose to investigate what additional compounds, if any, would synergize with the BTK inhibitor Ibrutinib (PCI-32765).
Prior to any combination assays, using an NCATS developed oncology compound library called the Mechanism of Interrogation Plate (MIPE), two well studied ABC DLBCL lines (TMD8 and HBL1) were screened using a cell viability assay (CellTiterGlo) and a 12-point titration series for each single agent. These initial experiments offered insight into the concentration range that offered the best coverage of activity and non-activity to assure relevant data is generated. In addition to the viability signature associated with this library, we examined the apoptotic response of each agent versus the TMD8 line as judged by caspase 3/7 activation. Activity was assayed at both 8 and 16 hour time-points to gain an appreciation of which agents induced an apoptotic response in a reasonable timeframe from a therapeutic exposure perspective. MIPE was also assayed for single agent viability in a human mesenchymal stem cell (hMSC) line as a surrogate of each library members potential therapeutic index.
The combination plates were then generated by choosing 20 of the best compounds from this single agent screen and plated in the presence of the BTK inhibitor. The first analysis was carried out using 6x6 dose response blocks for each of the 20 compounds. […] In addition to the cell viability assay, the parallel caspase 3/7 activation and viability in hMSC assays were carried out in the 10x10 format.
A total of 500 log growing TMD8 cells are seeded per well in 5 uL of a RPMI with glutamine (or Glutamax), without phenol red plus 5% FBS and 1X Pen/Strep into 1536 -solid white high base tissue culture treated Greiner One Bio Plates (789173-F) using a multidrop combi dispenser and a small sterile cassette. Compounds and controls totaling 23nL per well (negative control DMSO and positive control 9.2 uM Bortezomib-final) are immediately added to the plates using a 1536 head pin tool from Kalypsys. The plates are then covered with stainless steel gasket lids from Kalypsys and incubated for either 8 hours at 37C under 95% relative humidity with 5% CO2. After the desired incubation time, the plates are removed and allowed to reach room temperature before 3 uL of the Caspase Glo reagent (Promega) is added using an Aurora Flying Reagent Dispenser Bioraptor. The plates are then spun at 1000 rpms to remove bubbles and incubated for 15 minutes at room temperature before read on a ViewLux using a luminescent filter with a 10 second exposure. The relative luciferase units are used to calculated percent activity using DMSO as 0% and Bortezomib as 100%.
`C[C@@H]1[C@@H](C(=O)C[C@H]2O[C@@H]3O[C@]4(C)CC[C@@H]5[C@H](C)CC[C@@H]([C@H]2C)[C@@]35OO4)O[C@@H]2O[C@]3(C)CC[C@H]4[C@H](C)CC[C@@H]1[C@@]24OO3`: the “caspase activation” value was -53.8%. For the molecule `CN(C)CCN(C)CCc1ccc(Cl)c(Cl)c1`, the “caspase activation” value is 13.5%. Still for that read-out and setting: to `COC1(CS(=O)c2ccccc2)CCN(CCc2c[nH]c3ccc(F)cc23)CC1` (configuration not stated) belongs -21.8%; to `Cn1c(CCCC(=O)O)nc2cc(N(CCCl)CCCl)ccc21`, -21.1%. Consider `Cc1sc2c(c1C)C(c1ccc(Cl)cc1)=N[C@@H](CC(=O)OC(C)(C)C)c1nnc(C)n1-2`, for which the Potency is 23.5 µM (active). Regarding `CNC(=O)c1ccc(N2C(=S)N(c3ccc(C#N)c(C(F)(F)F)c3)C(=O)C23CCC3)cc1F`, the “caspase activation” value is 0.399%. Same read-out and setting: next, `CCCCC/C=C\C/C=C\C/C=C\C/C=C\CCCC(=O)NC1CC1`: 7.36%.

In the case of `Cc1cc(SCc2sc(-c3ccc(C(F)(F)F)c(F)c3)nc2C)ccc1OCC(=O)O`, the “caspase activation” value is 4.5%. Same read-out and setting: to `C[C@@H]1[C@@H](CC(C[C@H]2O[C@@H]3O[C@]4(C)CC[C@@H]5[C@H](C)CC[C@@H]([C@H]2C)[C@@]35OO4)C[S+](=O)([O-])c2ccc(COC(=O)N(C)C)cc2)O[C@@H]2O[C@]3(C)CC[C@H]4[C@H](C)CC[C@@H]1[C@@]24OO3` (some centres not stated) belongs -32.1%. For the molecule `COc1cc(Nc2c(C#N)cnc3cc(OCCCN4CCN(C)CC4)c(OC)cc23)c(Cl)cc1Cl`, the Potency is 20.9 µM (active). Consider `CC(O)(CS(=O)(=O)c1ccc(F)cc1)C(=O)Nc1ccc(C#N)c(C(F)(F)F)c1` (configuration not stated), for which the “caspase activation” value was 4.71%. Consider `COc1ccc(C(=O)c2c(C)n(CCN3CCOCC3)c3ccccc23)cc1`, for which the Potency is 26.4 µM (active). `CNC(=O)N1N=C(c2ccc(N)cc2)c2cc3c(cc2CC1C)OCO3` (configuration not stated): the “caspase activation” value is -0.0946%. Still for that read-out and setting: to `C[C@]12CCC(=O)C(O)=C1CC[C@@H]1[C@@H]2CC[C@]2(C)C(=O)CC[C@@H]12` belongs 1.58%. Take `COC[C@H]1OC(=O)c2coc3c2[C@@]1(C)C1=C(C3=O)C2CCC(=O)[C@@]2(C)C[C@H]1OC(C)=O` (some centres not stated): the Potency is 23.5 µM (active). As to `CO[C@@H](C(=O)N1Cc2[nH]nc(NC(=O)c3ccc(N4CCN(C)CC4)cc3)c2C1)c1ccccc1`, the Potency was 16.6 µM (active). Turning to `O=C(O)C(=O)c1cn(Cc2ccccc2)c2ccc(-c3ccc(OC(F)(F)F)cc3)cc12`, the “caspase activation” value is 14.9%.

Values taken from PubChem BioAssay (NCATS).
